# Residue numbers refer to the chain shown, from its start. The full ranking holds about 9,900 sequences; the median of “r (bound/input frequency ratio)” is about 0.7, and the highest 2% start at about 6.5. This excerpt belongs to a sample that is enriched for the highest values.
# B1: ENSMUSG00000042529.274|Kcnj12 (ssRNA)
# RNA: GGGAGUUCUACAGUCCGACGAUCGCUUCGAUAUCCGCAUGCUAGUGUGCUUACCUGCCACUCACCUCUCUAUCUAGUUGUCGAGUCUAGGGAAGGGCAGAGGGUGGGUCCUGGCCACUGGGUGCCACUGUGGGAGCCGGGGCACCUGUCAUUCUUUCUGAGUAGGUGGGCCUGUAUCCAGAGCAGGGUCUAGGGGCUCCUGCUCCCGGCUCAUCUCAGUGGCCUGAAGCAUUCAAAACUCUAGCCAGCCCCAUCCUCCUCCCUGCCAGAAUGGUCCAGUCCCUGGGCCCUGCUGGAGAGCAGCCUCUUGCGGUCGCACUAGUGUGGAAUUCUCGGGUGUCAAGG
# B2: ENSMUSG00000004113.47|Cacna1b (ssRNA)
# RNA: GGGAGUUCUACAGUCCGACGAUCGCUUCGAUAUCCGCAUGCUAGCUAUCACUGCACUUUGGGACUCAGCACUGGCGUCCGGGCGCGGCACAGCUACCACCACCCCGAUCAGGACCACUGGUGCUAGCUGCACCACGACCACCCAUGUACCAGCUCCAUGGGUGAGGGUUCCAGUUGAUGAGUUUUAUCAUCCGCUCUGGGCUGUGGGGUCACAGCCCUGGGAGGAGGGCCCUCACAUCUCGGCCUCUGUGGUGGAGGCUCCUGCUUCCCUCCCUCCCUCCCUUUUACACUGGAUAGACUAAUACUCUUGCGGUCGCACUAGUGUGGAAUUCUCGGGUGUCAAGG
# B3: ENSMUSG00000004113.89|Cacna1b|48:52;211:215;227:232 (ssRNA)
# RNA: GGGAGUUCUACAGUCCGACGAUCGCUUCGAUAUCCGCAUGCUAGACUAAUAAAGCCCUUUCUUAGAGGGACAUGGUUCUCUCUAUCCUCCACACAACUGCCUUCCUGGGUUCCAUGCCAGAUGUUGGAUCCUAAGCAGGAGGUAGCUGAGUUGAGAUGGACCCAGCAAAUCCAAAUCCUAUGUCAUGGCCUCCAGCAUCCAGGGUGGGUCCUUGGGACUUUUCUUAGGAGGGACUUUCUGAGCCUCGUGGAGACACACGUUUGUCCAAAACACACGCAUGGGAGAUAGGGUACCCCUGAAAGCCUCUUGCGGUCGCACUAGUGUGGAAUUCUCGGGUGUCAAGG
# B4: ENSMUSG00000058297.451|Spock2 (ssRNA)
# RNA: GGGAGUUCUACAGUCCGACGAUCGCUUCGAUAUCCGCAUGCUAAGCAAGCUUCGUGUUUCCUCAGGAGCAAGGUCACACAGGUCAGAUUAUUGUCGGUCCUGCGGGCCUCAUCCUUGAAUAAGCUGCCUGCCCAGUUCCUCCAUCCGUGUUCCUGCCUGCUCCCGUUCCCUUGUUGCGGGCAGGAGAGGUAGGGCUGUGUUGGAAAGAGUUCAACCAAAUUACGGCAGCACCACAUCUUGCCGAGCCCUGGAGCUGCCCUACUAAGAGCCUCCUUAGCCCUGGGUGCUGGGAAGGAUGGUGUACUCUUGCGGUCGCACUAGUGUGGAAUUCUCGGGUGUCAAGG
# B5: ENSMUSG00000061578.871|Ksr2 (ssRNA)
# RNA: GGGAGUUCUACAGUCCGACGAUCGCUUCGAUAUCCGCAUGCUAUUAGGUCAGAGGUAUCAAUACAUCUCCGGAAACAUCGUCACAGAUACCUAGAGGUACUUCAUUGAUCCCUUGAAAAGCAUGUCUUAAUUCUGUUAAGAUGUCAAUCAAGAUUACACAUCUCACUGCUUCACAGGCCAUCAGGGCCCCAUUCUGAGGUCCUGGGACACUACCCAAACCCUAGCACUCUCCCAGUGACUCUCCUAUGAGUACAUAUGCCAUCCUGCUUCCUUUGUGGCAAAACCCUGGGUCACCCAGAGACACUCUUGCGGUCGCACUAGUGUGGAAUUCUCGGGUGUCAAGG
# B6: ENSMUSG00000058297.474|Spock2|15:19 (ssRNA)
# RNA: GGGAGUUCUACAGUCCGACGAUCGCUUCGAUAUCCGCAUGCUAAGGAGAGGUAGGGCACACAUGGAAAGAGUUCAACCAAAUUACGGCAGCACCACAUCUUGCCGAGCCCUGGAGCUGCCCUACUAAGAGCCUCCUUAGCCCUGGGUGCUGGGAAGGAUGGUGUACGUUGGGGAAGUUUGAGGUUGGAGAGAGUAAAUGUGCCUUGAGAGACCACUCAGAGGUCCCAGGAGGAACGGGGGCGGGGCUUAGCCUGGGAGUUCUGGCAGGAGGCAAAGUUGGUGAGAGUCCUGGGACAUCUUACCCUCUUGCGGUCGCACUAGUGUGGAAUUCUCGGGUGUCAAGG
# B7: ENSMUSG00000058297.470|Spock2 (ssRNA)
# RNA: GGGAGUUCUACAGUCCGACGAUCGCUUCGAUAUCCGCAUGCUAUGCUCCCGUUCCCUUGUUGCGGGCAGGAGAGGUAGGGCUGUGUUGGAAAGAGUUCAACCAAAUUACGGCAGCACCACAUCUUGCCGAGCCCUGGAGCUGCCCUACUAAGAGCCUCCUUAGCCCUGGGUGCUGGGAAGGAUGGUGUACGUUGGGGAAGUUUGAGGUUGGAGAGAGUAAAUGUGCCUUGAGAGACCACUCAGAGGUCCCAGGAGGAACGGGGGCGGGGCUUAGCCUGGGAGUUCUGGCAGGAGGCAAAGUUGCUCUUGCGGUCGCACUAGUGUGGAAUUCUCGGGUGUCAAGG
# B8: ENSMUSG00000058297.471|Spock2|33:37 (ssRNA)
# RNA: GGGAGUUCUACAGUCCGACGAUCGCUUCGAUAUCCGCAUGCUACGUUCCCUUGUUGCGGGCAGGAGAGGUAGGGCACACAUGGAAAGAGUUCAACCAAAUUACGGCAGCACCACAUCUUGCCGAGCCCUGGAGCUGCCCUACUAAGAGCCUCCUUAGCCCUGGGUGCUGGGAAGGAUGGUGUACGUUGGGGAAGUUUGAGGUUGGAGAGAGUAAAUGUGCCUUGAGAGACCACUCAGAGGUCCCAGGAGGAACGGGGGCGGGGCUUAGCCUGGGAGUUCUGGCAGGAGGCAAAGUUGGUGAGACUCUUGCGGUCGCACUAGUGUGGAAUUCUCGGGUGUCAAGG
# B9: ENSMUSG00000058297.468|Spock2 (ssRNA)
# RNA: GGGAGUUCUACAGUCCGACGAUCGCUUCGAUAUCCGCAUGCUACGUGUUCCUGCCUGCUCCCGUUCCCUUGUUGCGGGCAGGAGAGGUAGGGCUGUGUUGGAAAGAGUUCAACCAAAUUACGGCAGCACCACAUCUUGCCGAGCCCUGGAGCUGCCCUACUAAGAGCCUCCUUAGCCCUGGGUGCUGGGAAGGAUGGUGUACGUUGGGGAAGUUUGAGGUUGGAGAGAGUAAAUGUGCCUUGAGAGACCACUCAGAGGUCCCAGGAGGAACGGGGGCGGGGCUUAGCCUGGGAGUUCUGGCAGCUCUUGCGGUCGCACUAGUGUGGAAUUCUCGGGUGUCAAGG
# B10: ENSMUSG00000058297.472|Spock2|27:31 (ssRNA)
# RNA: GGGAGUUCUACAGUCCGACGAUCGCUUCGAUAUCCGCAUGCUACUUGUUGCGGGCAGGAGAGGUAGGGCACACAUGGAAAGAGUUCAACCAAAUUACGGCAGCACCACAUCUUGCCGAGCCCUGGAGCUGCCCUACUAAGAGCCUCCUUAGCCCUGGGUGCUGGGAAGGAUGGUGUACGUUGGGGAAGUUUGAGGUUGGAGAGAGUAAAUGUGCCUUGAGAGACCACUCAGAGGUCCCAGGAGGAACGGGGGCGGGGCUUAGCCUGGGAGUUCUGGCAGGAGGCAAAGUUGGUGAGAGUCCUGCUCUUGCGGUCGCACUAGUGUGGAAUUCUCGGGUGUCAAGG
# B11: ENSMUSG00000058297.474|Spock2 (ssRNA)
# RNA: B6 RNA with A58U, C59G, A60U, C61G, A62U
# B12: ENSMUSG00000058297.471|Spock2 (ssRNA)
# RNA: B8 RNA with A76U, C77G, A78U, C79G, A80U
# B13: ENSMUSG00000058297.472|Spock2 (ssRNA)
# RNA: B10 RNA with A70U, C71G, A72U, C73G, A74U
# B14: ENSMUSG00000058297.473|Spock2 (ssRNA)
# RNA: GGGAGUUCUACAGUCCGACGAUCGCUUCGAUAUCCGCAUGCUAGCGGGCAGGAGAGGUAGGGCUGUGUUGGAAAGAGUUCAACCAAAUUACGGCAGCACCACAUCUUGCCGAGCCCUGGAGCUGCCCUACUAAGAGCCUCCUUAGCCCUGGGUGCUGGGAAGGAUGGUGUACGUUGGGGAAGUUUGAGGUUGGAGAGAGUAAAUGUGCCUUGAGAGACCACUCAGAGGUCCCAGGAGGAACGGGGGCGGGGCUUAGCCUGGGAGUUCUGGCAGGAGGCAAAGUUGGUGAGAGUCCUGGGACAUCUCUUGCGGUCGCACUAGUGUGGAAUUCUCGGGUGUCAAGG
# B15: ENSMUSG00000058297.469|Spock2 (ssRNA)
# RNA: GGGAGUUCUACAGUCCGACGAUCGCUUCGAUAUCCGCAUGCUACCUGCCUGCUCCCGUUCCCUUGUUGCGGGCAGGAGAGGUAGGGCUGUGUUGGAAAGAGUUCAACCAAAUUACGGCAGCACCACAUCUUGCCGAGCCCUGGAGCUGCCCUACUAAGAGCCUCCUUAGCCCUGGGUGCUGGGAAGGAUGGUGUACGUUGGGGAAGUUUGAGGUUGGAGAGAGUAAAUGUGCCUUGAGAGACCACUCAGAGGUCCCAGGAGGAACGGGGGCGGGGCUUAGCCUGGGAGUUCUGGCAGGAGGCACUCUUGCGGUCGCACUAGUGUGGAAUUCUCGGGUGUCAAGG
# B16: ENSMUSG00000058297.470|Spock2|39:43 (ssRNA)
# RNA: B7 RNA with U82A, G83C, U84A, G85C, U86A
# B17: ENSMUSG00000058297.473|Spock2|21:25 (ssRNA)
# RNA: B14 RNA with U64A, G65C, U66A, G67C, U68A
# Target: TDP-43 (Homo sapiens, UniProt Q13148 1-414)
# Sequence (Q13148 whole entry): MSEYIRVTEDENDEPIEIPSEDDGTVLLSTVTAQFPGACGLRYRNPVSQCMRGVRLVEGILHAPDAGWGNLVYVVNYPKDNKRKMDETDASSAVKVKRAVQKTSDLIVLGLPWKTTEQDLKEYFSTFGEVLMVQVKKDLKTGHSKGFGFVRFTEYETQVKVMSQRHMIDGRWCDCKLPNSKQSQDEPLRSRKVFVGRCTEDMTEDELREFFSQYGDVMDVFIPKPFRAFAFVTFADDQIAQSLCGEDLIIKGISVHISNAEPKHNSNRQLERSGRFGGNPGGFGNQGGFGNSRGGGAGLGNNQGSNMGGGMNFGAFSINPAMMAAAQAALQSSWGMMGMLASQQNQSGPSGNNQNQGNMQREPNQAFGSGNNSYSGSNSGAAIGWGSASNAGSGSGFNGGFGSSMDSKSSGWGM
# Experiment: RNA Bind-n-Seq with designed 260-mer pool; 25 mM Tris-HCl, 150 mM KCl, 3 mM MgCl2, BSA (printed 500 mg/mL), 20 units/mL SUPERase IN; pH not stated; 500 nM RNA pool, 1 h, 4 C; TDP-43 5, 50, 500 nM; high values mean tight binding
# Settings: protein: recombinant; tags: SBP (GST cleaved off with PreScission; pGEX-GST-SBP)
# In short: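 Recombinant SBP-tagged TDP-43 at 5, 50 or 500 nM was captured on streptavidin beads, then incubated 1 h at 4 °C with 500 nM of an in vitro-transcribed 260-nt 3′ UTR oligo pool in 25 mM Tris-HCl, 150 mM KCl, 3 mM MgCl2, BSA and SUPERase IN. Bound RNA was washed, eluted with biotin, reverse transcribed, PCR-amplified and sequenced. Binding is R, each oligo's mapped-read-normalized abundance in the bound sample divided by its abundance in input. Duplicates used two independent protein batches.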
row,Binder,binding signal
1,B1,0.622 R (bound/input frequency ratio)
2,B2,0.27 R (bound/input frequency ratio)
3,B3,0.504 R (bound/input frequency ratio)
4,B4,0.383 R (bound/input frequency ratio)
5,B5,0.301 R (bound/input frequency ratio)
6,B6,3.2 R (bound/input frequency ratio)
7,B7,8.94 R (bound/input frequency ratio)
8,B8,4.19 R (bound/input frequency ratio)
9,B9,3.47 R (bound/input frequency ratio)
10,B10,4.63 R (bound/input frequency ratio)
11,B11,5.67 R (bound/input frequency ratio)
12,B12,7.28 R (bound/input frequency ratio)
13,B13,7.38 R (bound/input frequency ratio)
14,B14,6.95 R (bound/input frequency ratio)
15,B15,2.58 R (bound/input frequency ratio)
16,B16,5.26 R (bound/input frequency ratio)
17,B17,3.59 R (bound/input frequency ratio)

# Reference: paper PMC12864922, “TDP-43 directly inhibits mRNA accumulation in neurites through modulation of mRNA stability”
